MBD2 DNA inh: blocks human MBD2 binding to methylated DNA; Q9UBB5; TR-FRET, MBD2 binding to methylated oligonucleotide; inhibition, % at 4.4 µM; 370,000 compounds, 0.31% hits; AID 686964; in the data active means inhibition above about 13%
PRMT1 inh: PRMT1 (human) inhibition, primary screen; Q99873; recombinant PRMT1, activity-based probe fluorescence polarization; inhibition, % at 2.79 µM; 370,000 compounds, 1.3% hits; AID 652257;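 active means inhibition above about 21% made by adding two undisclosed values, limit read from the data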
UHRF1 binding: UHRF1 methyl-DNA binding inhibition; UHRF1 binding to methylated oligo, TR-FRET; AID 687016; inhibition, % at 4.4 µM; Q96T88; 370,000 compounds, 0.75% hits;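 further: UHRF1 SRA domain binding a hemimethylated CpG hairpin DNA probe; 0% = median of test compound wells and 100% = reference inhibitor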
Target sequence (Q96T88 whole entry, looked up, the tested form may be a part): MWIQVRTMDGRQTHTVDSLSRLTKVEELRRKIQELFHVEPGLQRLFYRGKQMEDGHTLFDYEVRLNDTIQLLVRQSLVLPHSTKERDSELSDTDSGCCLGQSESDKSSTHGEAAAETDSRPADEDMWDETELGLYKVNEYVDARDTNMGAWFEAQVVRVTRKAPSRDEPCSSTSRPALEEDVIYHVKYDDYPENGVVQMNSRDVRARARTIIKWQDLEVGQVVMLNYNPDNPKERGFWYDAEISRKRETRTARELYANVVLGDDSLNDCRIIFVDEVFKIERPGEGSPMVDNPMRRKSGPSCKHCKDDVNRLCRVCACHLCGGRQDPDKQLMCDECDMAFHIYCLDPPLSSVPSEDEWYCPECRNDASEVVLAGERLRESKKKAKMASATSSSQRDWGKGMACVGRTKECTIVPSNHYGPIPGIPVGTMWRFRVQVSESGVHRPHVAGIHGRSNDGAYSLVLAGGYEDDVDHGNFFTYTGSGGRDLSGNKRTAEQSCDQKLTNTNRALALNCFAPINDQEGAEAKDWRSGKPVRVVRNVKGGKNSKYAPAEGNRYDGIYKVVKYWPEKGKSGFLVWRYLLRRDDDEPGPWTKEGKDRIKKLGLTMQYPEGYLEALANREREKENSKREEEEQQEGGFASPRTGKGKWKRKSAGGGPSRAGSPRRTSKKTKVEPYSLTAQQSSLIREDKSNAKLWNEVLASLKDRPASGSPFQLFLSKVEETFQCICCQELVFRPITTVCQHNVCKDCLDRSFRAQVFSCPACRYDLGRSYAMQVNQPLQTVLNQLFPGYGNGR
LEDGF integ inh: blocks HIV-1 LEDGF/p75-dependent DNA integration. TR-FRET IN-LEDGF/p75 DNA integration, Eu/Cy5. inhibition, % at 3.7 µM. 370,000 compounds, 0.64% hits. AID 743269;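 active means inhibition above the screen-wide mean plus 3 SD, cut at about 13% in these data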;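 further: signal is the Cy5 over europium emission ratio at 671 and 618 nm; 0% = plate median of compound wells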
PRMT1 inh conf: PRMT1 (human) inhibition, FP confirmation | shares compounds with PRMT1 inh | recombinant His-PRMT1, activity-based probe fluorescence polarization | inhibition, % at 2.79 µM | 3,300 compounds, 42% hits | AID 687036;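 active means mean inhibition across replicates above the hit cutoff derived for the earlier primary screen, cut at about 22% in these data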
UHRF1 DNA bind: UHRF1 methyl-oligo binding inhibition as MBD2 counter-screen | shares compounds with MBD2 DNA inh | UHRF1 binding to methylated oligonucleotide, TR-FRET | inhibition, % at 4.4 µM | 1,000 compounds, 25% hits | AID 720530;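 further: UHRF1 SRA domain binding a labeled hemimethylated CpG hairpin DNA; 0% = vehicle only and 100% = reference inhibitor with vehicle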
MBD2 confirm: MBD2-DBD methyl-DNA binding inhibition, TR-FRET confirmation. shares compounds with MBD2 DNA inh. TR-FRET MBD2-DBD binding to methylated oligonucleotide. inhibition, % at 4.4 µM. 1,000 compounds, 26% hits. AID 720531; in the data active means inhibition above about 14%
IN multimer up: HIV-1 integrase multimerization activation, counter-screen | 2,000 compounds, 17% hits | AID 1053131 | TR-FRET HIV-1 integrase multimerization, biochemical | activation, % at 7.7 µM | shares compounds with LEDGF integ inh; in the data active means activation above about 8.9%
TRFRET interf: counter-screen for LEDGF/p75 integration inhibitors: TR-FRET optical interference; shares compounds with LEDGF integ inh; TR-FRET optical interference counterscreen, HIV-1 IN multimerization; inhibition, % at 7.7 µM; 2,000 tested, under 10 active;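 active means inhibition above the mean over all tested compounds plus 3 SD, which no compound reached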;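 further: 0% = integrase with antibodies and DMSO and 100% = antibodies without integrase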
LEDGF integ conf: confirmation of HIV-1 LEDGF/p75-dependent integration inhibitors; shares compounds with LEDGF integ inh; TR-FRET LEDGF/p75-dependent HIV-1 integration, biochemical; inhibition, % at 3.7 µM; 2,000 compounds, 36% hits; in the data active means inhibition above about 14%
Numbers without * were called inactive; · = no result given; ! = not active in a repeat. Sampled rows, rich in hits. Any-hit rate of the full collection: about 2.5%. Unless noted, no stated cut-off is given here; in the data, active means inhibition above about 21%; inactive means the rest.

SMILES	MBD2 DNA inh	PRMT1 inh	UHRF1 binding	LEDGF integ inh	PRMT1 inh conf	IN multimer up	TRFRET interf	LEDGF integ conf	others
CCOC(=O)C1=C(COC(=O)COc2ccc(C(C)=O)cc2)NC(=O)NC1C (configuration not stated)	-3.7	4.9	0.0	-5.4	·	·	·	·
Cc1ccc(-n2ccnc(SCC(=O)NCCc3ccccc3)c2=O)cc1F	-5.9	59.4*	-3.6	17.1*	41.6*	2.7	-9.8	-9.2
CCc1ccc(NC(=O)COC(=O)/C=C/c2ccco2)cc1	4.5	28.4*	24.8*	26.8*	-1.3	2.4	-8.9	0.4
COc1ccc2nc(NC(=S)N(C)C)sc2c1	-8.2	28.2*	-4.8	16.9*	-0.6	2.4	-12.1	15.9*
COc1ccc(-n2c(SCC(=O)Nc3ccc(S(=O)(=O)Nc4nccs4)cc3)nnc2-c2ccccc2)cc1	1.5	3.7	0.1	1.7	·	·	·	·
c1ccc(Sc2ccncc2)cc1	1.4	-2.7	-1.1	2.3	·	·	·	·
Cc1nc(S/C(=C\c2ccc(-c3ccc(C(=O)O)c(Cl)c3)o2)C(=O)O)n[nH]1	27.1*	33.2*	88.3*	60.3*	38.7*	18.2*	-91.7	32.3*	UHRF1 DNA bind=53.1*;MBD2 confirm=10.4
COCCn1c(CCC(=O)O)ccc1-c1cccs1	0.2	4.1	-0.2	3.4	·	·	·	·
O=C(COC(=O)c1c2c(nc3ccccc13)/C(=C\c1ccco1)CC2)NC1CCCC1	11.0	27.7*	19.3	28.2*	17.3	33.7*	-121.1	49.8*
O=C1/C(=C/c2ccco2)SC(=S)N1C1CCS(=O)(=O)C1 (configuration not stated)	10.2	36.5*	31.7*	47.9*	5.8	0.8	-4.0	27.3*
Cc1cc(C(=O)COc2cccnc2[N+](=O)[O-])c(C)n1Cc1cccs1	-1.0	29.1*	1.4	13.7*	-1.1	1.5	-7.6	5.0
CCOC(=O)C1=C(O)/C(=C\c2ccc(CNC(=O)C(=O)Nc3ccccc3)o2)N=C1C	6.1	34.1*	7.4	24.6*	22.7*	10.3*	-51.7	25.8*
COc1cccc(=O)c2c(C)n(CC(=O)c3ccccc3)c(C)c12	11.2	35.8*	17.5	51.1*	7.9	4.2	-14.6	6.8
COC(=O)Cc1cc(OC)c(OC)cc1S(=O)(=O)N(C)C	1.0	1.5	2.1	0.2	·	·	·	·
Cc1ccc(N(C(=O)CNC(=O)c2ccco2)C(C(=O)NC2CCCC2)c2ccncc2)cc1C (configuration not stated)	0.3	3.1	4.4	-1.9	·	·	·	·
C[c-]1[c-](C)[c-](C)[c-](C)[c-]1C.[Fe].c1cc2nccc(N3CCCC3)[c-]2c1 (configuration not stated)	5.4	25.9*	13.9	19.5*!	7.6	-0.2	1.3	49.1*
CC(C)C(=O)N[C@@H]1c2ccccc2CC[C@@H]1OCc1ccccc1	7.2	1.5	10.6	-2.1	·	·	·	·
O=C(CSc1ncn[nH]1)N1CCOCC1	-4.5	-1.5	-1.7	-0.4	·	·	·	·
COc1cc(N)c(C(=O)c2nccc3cc(OC)c(OC)cc23)cc1OC	-0.1	-3.9	4.4	-0.5	·	·	·	·
CCOc1ccc(NC(=O)N(O)C2(C#N)CCCCC2)cc1	-0.7	-3.7	-0.7	-0.1	·	·	·	·
c1coc(-c2nnc3sc(Cc4cccs4)nn23)c1	18.7*	64.0*	71.3*	38.2*	4.9	5.5	-27.7	17.6*	UHRF1 DNA bind=8.0;MBD2 confirm=8.8
CCn1c(C)nc2cc(C(=O)N/N=C/c3ccc(O)c(O)c3O)ccc21	16.1*	42.8*	19.1	73.2*	43.0*	52.5*	-264.4	70.1*	UHRF1 DNA bind=3.3;MBD2 confirm=2.2
Cc1ccc(C)c(N2CCN(C(=O)c3ccc4nc(-c5ccco5)c(-c5ccco5)nc4c3)CC2)c1	-9.8	44.0*	0.4	40.4*	19.4	3.8	-13.9	21.6*
O=c1ccc2cc(O)c(O)cc2o1	71.0*	32.4*	93.7*	93.6*	3.0	7.1	-35.9	6.3	UHRF1 DNA bind=5.4;MBD2 confirm=4.3
Cc1ccsc1/C=C/C1=Cc2c(sc(NC(=O)CSc3n[nH]c(N)n3)c2C#N)C(C)(C)C1	-6.2	41.0*	7.8	17.8*	3.7	-0.3	1.5	38.8*
SMILES	MBD2 DNA inh	PRMT1 inh	UHRF1 binding	LEDGF integ inh	PRMT1 inh conf	IN multimer up	TRFRET interf	LEDGF integ conf	others
C/C(=N/NC(=O)CSc1nc2ccccc2s1)c1ccncc1	-3.7	-1.4	-0.3	-0.5	·	·	·	·
CCCCN1Cc2c(nc3cc(-c4ccco4)[nH]n3c2=O)C1=O	24.8*	55.6*	62.9*	31.5*	18.2	3.8	-14.0	8.3	UHRF1 DNA bind=6.9;MBD2 confirm=4.3
CCOC(=O)C1Nc2ccc(C(=O)O)cc2C2C=CCC12 (configuration not stated)	26.6*	30.2*	71.9*	67.3*	37.5*	45.5*	-162.0	60.3*	UHRF1 DNA bind=48.3*;MBD2 confirm=10.9
Cn1c(NC(=O)/C=C/c2c(F)cccc2Cl)cc(=O)n(C)c1=O	1.0	-1.6	-4.4	5.9	·	·	·	·
CC(C)CC1=NN2C(=N)/C(=C\c3coc4ccccc4c3=O)C(=O)N=C2S1	-3.3	34.2*	-13.3	25.7*	47.9*	0.2	-1.0	23.5*
COc1ccc([N+](=O)[O-])cc1NCc1ccco1	-5.8	3.9	0.3	-3.5	·	·	·	·
O=C1/C(=C\c2ccco2)SC(=S)N1C1CCS(=O)(=O)C1 (configuration not stated)	12.9	25.3*	53.5*	40.0*	1.7	6.2	-31.4	48.0*
CC(C)CNC(=O)C1(C)CCCN1C(=O)c1ccc2ccccc2n1 (configuration not stated)	3.4	3.2	-1.1	-0.1	·	·	·	·
c1ccc2c(c1)CC(N1CCCCC1)c1ccccc1N2 (configuration not stated)	-5.4	-2.1	2.0	-1.6	·	·	·	·
O=[N+]([O-])c1ccccc1/C=C/C=N/n1c(-c2ccccc2)n[nH]c1=S	-6.0	12.5	0.6	2.7	·	·	·	·
CCOc1ccc(N2C(=O)CC(N3CCN(c4ccc([N+](=O)[O-])cc4)CC3)C2=O)cc1 (configuration not stated)	2.3	9.5	2.3	-0.6	·	·	·	·
CC(=O)Nc1ccc(C(=O)/C=C/c2ccco2)cc1	1.4	36.5*	9.0	27.6*	27.1*	12.2*	-61.3	34.9*

Screening results (PubChem BioAssay)
